The values that follow come from the OligoGym collection.
Further: reference of the scale not given here.

The first test has as its target RDH8. The test can be described thus: pooled miR-30 sensor sort-seq; sequence = guide strand. The note with it: shRNA.
With TCGAGTCGAGCTGATGACGTTG, the sensor-assay potency score (higher = more potent) was -0.883.

Take TAGCGGATGTTGGTCTGTCGGC: the sensor-assay potency score (higher = more potent) is -1.33.

Take TTGACGAGACGGACAGCTCCGA: the sensor-assay potency score (higher = more potent) is -0.0536.

As to TTGGTGTCAAAGACATTCTGCA, the sensor-assay potency score (higher = more potent) is 0.0313.

For the sequence ATCGTTGAAGATGACACCCTGC, the sensor-assay potency score (higher = more potent) amounted to 0.0457.

On to ATGAAGAGTCTGTTCATCCTTT, for which the sensor-assay potency score (higher = more potent) was 0.345.

Sequence TTCTGCATGGCAGCAAGGCTGA had a sensor-assay potency score (higher = more potent) of -1.12.

TTGAGCGTGGTCAGCGGCGAGT came in with a sensor-assay potency score (higher = more potent) of -1.34.

As for TCAAACTCGGTGACCACGGGGC, the sensor-assay potency score (higher = more potent) is -0.118.

The sequence ATCACTGCACACGTCCAGCTGG displayed a sensor-assay potency score (higher = more potent) of -0.715.

With TACAGCTGAGACACTGGGCCAC, the sensor-assay potency score (higher = more potent) stood at 0.00741.

For another test, the target named is RECQL4. The description is as above. Conditions: shRNA.
TTTCTTCCGCCACTTCTGCTTC gave a sensor-assay potency score (higher = more potent) of -1.04.

Sequence TTGAAAACGTTTGCCTTGCAGC displayed a sensor-assay potency score (higher = more potent) of -0.47.

TTGTGGTGAAGGAACCAGTGGC yielded a sensor-assay potency score (higher = more potent) of 0.104.

Sequence TAGCACAGCAAAGTCTCGATGG displayed a sensor-assay potency score (higher = more potent) of -0.495.

TTCTGCAGGACAGATTCCCGTT returned a sensor-assay potency score (higher = more potent) of -0.459.

TTATTCTGCATTTTGGAGCCTC showed a sensor-assay potency score (higher = more potent) of 0.116.

In turn, AACAGCATCTGTGTCTTCCTCA yielded a sensor-assay potency score (higher = more potent) of 0.181.

Turning to TTCAGGAAACAAGACTCCTTGG, the sensor-assay potency score (higher = more potent) was -0.807.

As for TTCTGCTTCATGTTGAGCCGTA, the sensor-assay potency score (higher = more potent) came out at 0.124.

In turn, TAGAGTGGCAGCACGGTGGGGT had a sensor-assay potency score (higher = more potent) of 0.669.

Turning to TTGGTTGTGACTGTGGCACCAC, the sensor-assay potency score (higher = more potent) was determined as 0.278.

The sequence TATTTTCTCCAGAAGCGTCGGT yielded a sensor-assay potency score (higher = more potent) of 0.184.

A further test addresses RELA. Described as above. Conditions: shRNA.
As to TTGGGGACAGAAGCTGAGCTGC, the sensor-assay potency score (higher = more potent) was -1.1.

TTGTCGGTGCACATCAGCTTGC showed a sensor-assay potency score (higher = more potent) of -0.891.

As to TTACGTTTCTCCTCAATCCGGT, the sensor-assay potency score (higher = more potent) is 0.444.

With TATCTGTGCTCCTCTCGCCTGG, the sensor-assay potency score (higher = more potent) was -1.

Regarding TTTACGTTTCTCCTCAATCCGG, the sensor-assay potency score (higher = more potent) was -0.69.

The sequence TTTCTGCACCTTGTCACACAGT showed a sensor-assay potency score (higher = more potent) of -0.991.

Sequence TTCATCATCAAACTGCAGCTGC yielded a sensor-assay potency score (higher = more potent) of 0.151.

In the case of TCAATGATCTCCACATAGGGGC, the sensor-assay potency score (higher = more potent) was -0.148.

In turn, TTCTATAGGAACTTGGAAGGGG came in with a sensor-assay potency score (higher = more potent) of 0.628.

TTGAGCTCGGCAGTGTTGGGGG came in with a sensor-assay potency score (higher = more potent) of 0.294.

As to TTTCCTACAAGCTCGTGGGGGT, the sensor-assay potency score (higher = more potent) was -0.0432.

TAGCCATTGATCTTGATGGTGG displayed a sensor-assay potency score (higher = more potent) of -0.637.

Another test deals with REPS2. The description is as above. The note with it: shRNA.
With TTGACATAGTACTCGCGCTGTT, the sensor-assay potency score (higher = more potent) is -0.809.

The sequence TTCTTGATGAACCTCCTTGAGC showed a sensor-assay potency score (higher = more potent) of -1.27.

TTTTCTGGTCTGAATTTCCTAC came in with a sensor-assay potency score (higher = more potent) of -0.484.

For the sequence ATTGACATAGTACTCGCGCTGT, the sensor-assay potency score (higher = more potent) came out at 0.431.

In turn, TGTTCTTCTGTTATCCTCCAGG came in with a sensor-assay potency score (higher = more potent) of -0.549.
